These results are taken from PubChem BioAssay (NCATS).

Assay in all cases: qHTS profiling for inhibitors of Plasmodium falciparum proliferation (AID 504749); also: nearly all actives have a fitted effect of over 60% in size
What all share (conditions): P. falciparum in erythrocytes, SYBR Green DNA, 72 h; series mostly up to 28.7 µM

The subject of assay [1] is CP217. Put shortly:
(§1)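 Fluorescence of SYBR Green-bound parasite DNA, read at 485/535 nm, served as the growth measure. Infected erythrocytes were cultured with compound 72 h; artemisinin (0.29 uM) and DMSO wells defined the normalization range.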

The subject of assay [2] is CP237. The method in brief:
as §1

In assay [3] the test system is CP238. Put shortly:
as §1

The subject of assay [4] is CP247. The method in brief: as §1
Assay [5] has as its system CP250. The method in brief: as §1
Assay [6] has as its system CP252. Put shortly:
as §1

In assay [7] the test system is CP256. Put shortly:
as §1

Assay [8] deals with CP260. Put shortly: as §1
Assay [9] relates to CP262. Put shortly:
as §1

For assay [10], the system named is CP265. The method in brief: as §1
For assay [11], the system named is CP266. The method in brief: as §1
The test system of assay [12] is CP268. Put shortly:
as §1

The test system of assay [13] is CP269. Put shortly: as §1
For assay [14], the system named is CP286. Put shortly:
as §1

For assay [15], the system named is CP291. The method in brief:
as §1

Assay [16] relates to CP297. The method in brief:
as §1

The subject of assay [17] is CP305. Put shortly:
as §1

For assay [18], the system named is CP315. Put shortly:
as §1

The test system of assay [19] is CP325. Put shortly: as §1
Assay [20] relates to CP329. The method in brief: as §1

SMILES strings stand for the structures. Records with an inconclusive call do not appear. The source made the active and inactive calls. Calls follow the shape of the dose curve; as a rule, active = well fitted inhibition curve with a large enough effect; inconclusive = small, poorly fitted or top-dose-only effect; inactive = flat fitted curve, though single readings scatter.
Potency is read from the fitted curve at half-maximal effect.

Take `CC(=O)[C@H]1CC[C@H]2[C@@H]3CC[C@H]4C[C@H](O)CC[C@]4(C)[C@H]3C(=O)C[C@]12C`: the Potency entry in [1], in assay [2], in assay [3], in [4], in assay [5] and in [6] was “inactive” throughout. The Potency entry in assay [7], in assay [8], in assay [9], in assay [10], in assay [11] and in assay [12] was “inactive” in each case. For the same compound, the Potency entry in assay [13], in [14], in assay [15], in assay [16], in [17] and in [18] was “inactive” in each case. In addition, the Potency result in assay [19] and in [20] was “inactive” throughout.
`CCCC(C)(COC(N)=O)COC(=O)NC(C)C` (stereo not given): the Potency result in [1], in [2], in assay [3], in assay [4], in [5] and in assay [6] was “inactive” each time. The Potency entry in assay [7], in assay [8], in [9], in assay [10], in assay [11] and in assay [12] was “inactive” each time. Besides, the Potency entry in assay [13], in assay [14], in [15], in assay [16], in assay [17] and in [18] was “inactive” throughout. For the same compound, the Potency entry in assay [19] and in assay [20] was “inactive” each time.
For the compound `NCC1(CC(=O)O)CCCCC1`, the Potency entry in assay [1], in assay [2], in assay [3], in assay [4], in assay [5] and in assay [6] was “inactive” in each case. Besides, the Potency entry in [7], in assay [8], in assay [9], in assay [10], in assay [11] and in [12] was “inactive” throughout. Also, the Potency entry in assay [13], in assay [14], in assay [15], in [16], in [17] and in assay [18] was “inactive” throughout. Further, the Potency entry in assay [19] and in assay [20] was “inactive” each time.
As to `Nc1ccncc1`, the Potency entry in [1], in assay [2], in assay [3], in [4], in assay [5] and in assay [6] was “inactive” in each case. Moreover, the Potency entry in assay [7], in assay [8], in assay [9], in assay [10], in [11] and in assay [12] was “inactive” each time. Besides, the Potency result in assay [13], in assay [14], in assay [15], in assay [16], in [17] and in assay [18] was “inactive” in each case. In addition, the Potency entry in assay [19] and in assay [20] was “inactive” each time.
Regarding `Clc1ccc(COC(Cn2ccnc2)c2ccc(Cl)cc2Cl)cc1` (stereo not given), the Potency in assay [1] was 2.51 µM (active); in [2], 1.26 µM (active); in [3], 6.31 µM (active); in assay [4] it was 3.16 µM (active); in [5], 5.01 µM (active); in assay [6] it was 3.98 µM (active). The Potency in [7] was 7.08 µM (active); in assay [8], 2.51 µM (active); in assay [9], 4.78 µM (active); in assay [10], 2.51 µM (active); in assay [12], 15.1 µM (active); in assay [13], 4.78 µM (active). Moreover, the Potency in assay [14] is 3.98 µM (active); in assay [15], 7.57 µM (active); in assay [16] it was 3.79 µM (active); in assay [17] it was 13.5 µM (active); in [18] it was 15.1 µM (active); in assay [19], 9.53 µM (active). Besides, the Potency in [20] was 10.7 µM (active).
On to `CC[N+]1(C)CCCC(OC(=O)C(O)(c2ccccc2)c2ccccc2)C1` (stereo not given), for which the Potency result in assay [1], in assay [2], in [3], in [4], in assay [5] and in assay [6] was “inactive” each time. The Potency result in [7], in assay [8], in [9], in assay [10], in [11] and in assay [12] was “inactive” each time. The Potency result in assay [13], in assay [14], in assay [15], in assay [16], in assay [17] and in [18] was “inactive” throughout. The Potency result in assay [19] and in assay [20] was “inactive” throughout.
As to `CCOC(=O)C1(c2ccccc2)CCN(CCC(C#N)(c2ccccc2)c2ccccc2)CC1`, the Potency in [1] was 3.16 µM (active); in assay [2], 3.98 µM (active); in [3], 3.16 µM (active); in assay [4], 4.47 µM (active); in [5] it was 3.55 µM (active); in assay [6], 3.55 µM (active). The Potency was 1.58 µM (active) in assay [7]; 3.55 µM (active) in [8]; 5.36 µM (active) in assay [9]; 2.51 µM (active) in assay [10]; 6.01 µM (active) in assay [11]; 3.79 µM (active) in assay [12]. Besides, the Potency was 4.26 µM (active) in [13]; 2.82 µM (active) in assay [14]; 4.26 µM (active) in [15]; 5.36 µM (active) in assay [16]; 4.78 µM (active) in assay [17]; 4.78 µM (active) in [18]. The Potency in assay [19] was 4.26 µM (active); in assay [20], 3.79 µM (active).
As for `NCCc1cc(O)c(O)cc1O`, the Potency result in assay [1], in assay [2], in [3], in [4], in assay [5] and in [6] was “inactive” in each case. Also, the Potency entry in assay [7], in [8], in [9], in assay [10], in assay [11] and in [12] was “inactive” throughout. Moreover, the Potency entry in assay [13], in assay [14], in assay [15], in assay [16], in [17] and in [18] was “inactive” in each case. In addition, the Potency result in assay [19] and in assay [20] was “inactive” throughout.
As for `CN1C(=S)CN=C(c2ccccc2)c2cc(Cl)ccc21`, the Potency result in [1], in assay [2], in [3], in [5], in assay [6] and in assay [7] was “inactive” in each case. Besides, the Potency result in assay [8], in [9], in [10], in [11], in [12] and in assay [13] was “inactive” each time. Moreover, the Potency result in [14], in assay [15], in assay [16], in assay [17], in assay [18] and in assay [19] was “inactive” in each case. Also, the Potency entry in assay [20] is “inactive”.
On to `Oc1cc(Cl)ccc1Oc1ccc(Cl)cc1Cl`, for which the Potency in assay [1] is 7.94 µM (active); in [2], 7.08 µM (active); in assay [3], 10 µM (active); in assay [6], 7.94 µM (active); in [8] it was 11.2 µM (active); in [13], 12 µM (active). Moreover, the Potency in assay [14] is 12.6 µM (active); in [16], 15.1 µM (active). Also, the Potency result in assay [11] and in [17] was “inactive” in each case.
Turning to `c1ccc2c(c1)Nc1ccccc1S2`, the Potency entry in assay [3], in [10] and in assay [11] was “inactive” in each case. The Potency in assay [4] was 10 µM (active); in assay [5], 4.47 µM (active); in assay [8], 10 µM (active).
On to `CCCN1CCC[C@@H]2Cc3[nH]ncc3C[C@H]21`, for which the Potency entry in assay [9], in [11], in assay [12], in assay [13], in assay [15] and in [16] was “inactive” throughout. In addition, the Potency result in assay [17], in [18], in [19] and in [20] was “inactive” in each case.
Take `C[C@]12C/C(=C/O)C(=O)C[C@@H]1CC[C@@H]1[C@@H]2CC[C@@]2(C)[C@H]1CC[C@]2(C)O`: the Potency entry in assay [1], in assay [2], in assay [3], in assay [5], in assay [6] and in assay [7] was “inactive” each time. Besides, the Potency result in assay [8], in assay [9], in assay [10], in assay [11], in assay [12] and in assay [13] was “inactive” in each case. In addition, the Potency entry in assay [14], in [16], in assay [17], in assay [18], in assay [19] and in assay [20] was “inactive” throughout.
In the case of `Cc1cccc(C)c1NC1=NCCCS1`, the Potency in assay [2] is 7.08 µM (active). Further, the Potency entry in [4], in assay [5], in assay [11] and in [18] was “inactive” throughout.
For `CC1NCCOC1c1ccccc1` (stereo not given), the Potency entry in assay [1], in assay [3], in assay [4], in assay [5], in [6] and in assay [7] was “inactive” throughout. Further, the Potency result in assay [8], in assay [9], in assay [10], in assay [11], in assay [12] and in [13] was “inactive” throughout. The Potency result in [14], in assay [15], in assay [16], in assay [17], in [18] and in [19] was “inactive” each time. The Potency entry in assay [20] was “inactive”.
For `CC(C)NCC(O)c1ccccc1Cl` (stereo not given), the Potency in assay [1] is 10 µM (active); in [2] it was 5.01 µM (active); in [8], 11.2 µM (active); in assay [14] it was 10 µM (active); in [16], 15.1 µM (active). The Potency result in assay [11], in assay [18] and in assay [20] was “inactive” in each case.
For the compound `O=[N+]([O-])c1cc([As](=O)(O)O)ccc1O`, the Potency in [1] was 3.16 µM (active); in [2], 3.16 µM (active); in assay [5] it was 3.16 µM (active); in assay [6], 3.16 µM (active); in assay [8], 3.16 µM (active); in assay [15], 5.1 µM (active).
